The text below walks through data of PubChem BioAssay (NCI).

Test in all cases: NCI-60 one-dose screen, 48 h (100 = growth as untreated, 0 = no growth, -100 = all killed)
One assay has as its system DU-145 prostate. The conditions noted are these: 10 µM unless noted.
For a further assay, the system named is K-562 leukemia. The conditions noted are these: 10 µM unless noted.
The subject of another assay is MALME-3M melanoma. The conditions noted are these: 10 µM unless noted.
A further assay concerns MDA-MB-231 breast. The conditions noted are these: 10 µM unless noted.
The test system of a further assay is RXF 393 renal. To be noted: 10 µM unless noted.
A further assay concerns SF-268 CNS. The conditions noted are these: 10 µM unless noted.
Another assay concerns SF-295 CNS. The conditions noted are these: 10 µM unless noted.
Another assay concerns SF-539 CNS. To be noted: 10 µM unless noted.
A further assay deals with UACC-257 melanoma. The conditions noted are these: 10 µM.
A further assay deals with M14 melanoma. The conditions noted are these: 10 µM unless noted.

Each structure is given as a SMILES string. About 83,000 compounds went through this panel and 20% of them were active in at least one assay; those are over-represented in the sample as a whole.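 Compound tested at a single concentration for 48 hours in 96-well plates; a percent growth value below 10 was scored as active.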 Unmarked numbers belong to inactive results. Activity calls are given as the source filed them.

With `COc1ccc(/C=C2\CCCC3=C2NC(C)=NC3c2ccc(OC)c(OC)c2)cc1OC` (stereo not given), the growth with DU-145 prostate is 7.29% (active); in the assay on K-562 leukemia, 5.92% (active); in the assay with MALME-3M melanoma, -0.933% (active); in the assay with MDA-MB-231 breast, 7.16% (active); in the assay with RXF 393 renal, -16.6% (active); in the assay on SF-268 CNS, 20%. Besides, the growth is 3.05% (active) with SF-295 CNS, 17.1% with SF-539 CNS, 20.2% in the assay on UACC-257 melanoma and -42.1% (active) in the assay on M14 melanoma.
As to `O=C(O)c1ccc(-n2c(=O)c3ccccc3c3ccccc3c2=O)cc1`, the growth in the assay with DU-145 prostate was 113%; in the assay on K-562 leukemia, 103%; in the assay with MALME-3M melanoma it was 109%; in the assay with MDA-MB-231 breast, 106%; in the assay on RXF 393 renal, 108%; in the assay on SF-268 CNS, 99.5%. Also, the growth was 92.7% in the assay with SF-295 CNS, 97.1% with SF-539 CNS, 102% with UACC-257 melanoma and 117% with M14 melanoma.
As to `CCCCCCCCCCn1cc[n+](C)c1`, the growth is 75.4% with DU-145 prostate; 64.2% in the assay on K-562 leukemia; 8.94% (active) with MALME-3M melanoma; 41.5% in the assay on MDA-MB-231 breast; -20.8% (active) in the assay with RXF 393 renal; 58.7% in the assay on SF-268 CNS. The growth is 9.99% (active) with SF-295 CNS, 30.5% in the assay with SF-539 CNS, -12.4% (active) in the assay with UACC-257 melanoma and 24.6% in the assay with M14 melanoma.
`Clc1ccc2c(c1)NC1(CCSc3ccccc31)n1nccc1-2` (stereo not given): the growth was 103% with DU-145 prostate; 97.4% in the assay with K-562 leukemia; 85.8% with MALME-3M melanoma; 98.1% with MDA-MB-231 breast; 119% in the assay with RXF 393 renal; 94.8% in the assay with SF-268 CNS. Besides, the growth is 97.4% with SF-295 CNS, 92.4% in the assay on SF-539 CNS, 97.4% in the assay on UACC-257 melanoma and 96.6% in the assay with M14 melanoma.
`COc1cccc(/C=C/c2c(C(=O)O)cccc2[N+](=O)[O-])c1OC`: the growth is 102% in the assay on DU-145 prostate; 90.4% in the assay on K-562 leukemia; 94.8% in the assay on MALME-3M melanoma; 107% in the assay on MDA-MB-231 breast; 108% in the assay with RXF 393 renal; 95.8% in the assay on SF-268 CNS. Moreover, the growth in the assay with SF-295 CNS was 91.6%; in the assay on SF-539 CNS, 104%; with UACC-257 melanoma, 101%; in the assay on M14 melanoma, 103%.
As to `O=C(CN1CCOCC1)Nc1ccc(-c2nc3ccccc3s2)cc1`, the growth was 109% in the assay on DU-145 prostate; 99.3% in the assay with K-562 leukemia; 117% in the assay with MALME-3M melanoma; 96.8% in the assay on MDA-MB-231 breast; 111% in the assay on RXF 393 renal; 110% in the assay with SF-268 CNS. Also, the growth in the assay on SF-295 CNS was 98.2%; with SF-539 CNS, 89.7%; in the assay with UACC-257 melanoma it was 101%; in the assay on M14 melanoma, 101%.
In the case of `O=C(Nc1ccc(Cl)cc1)c1cc(-c2ccc(F)cc2)c2sc(=O)[nH]c2n1`, the growth with DU-145 prostate was 24.2%; in the assay with K-562 leukemia it was 10.6%; with MALME-3M melanoma, 4.01% (active); in the assay with MDA-MB-231 breast, 5.74% (active); in the assay on RXF 393 renal, 5.27% (active); in the assay with SF-268 CNS, 23.6%. Moreover, the growth in the assay on SF-295 CNS was 9.57% (active); with SF-539 CNS, -4.01% (active); with UACC-257 melanoma it was -8.82% (active); with M14 melanoma it was 13.9%.
Take `N#CC1=C(N)OC2=C(C(=O)CCC2)C1c1ccco1` (stereo not given): the growth in the assay with DU-145 prostate was 108%; in the assay on K-562 leukemia it was 98.6%; in the assay on MALME-3M melanoma, 113%; in the assay with MDA-MB-231 breast, 113%; in the assay on RXF 393 renal, 114%; with SF-268 CNS, 114%. Moreover, the growth in the assay with SF-295 CNS is 108%; with SF-539 CNS it was 97.5%; in the assay on UACC-257 melanoma, 102%; in the assay with M14 melanoma, 104%.
With `Cn1c(-c2nonc2NC(=O)c2ccc(F)cc2)nc2ccccc21`, the growth with DU-145 prostate is 107%; with K-562 leukemia, 9.03% (active); in the assay with MALME-3M melanoma, 123%; in the assay with MDA-MB-231 breast, 129%; in the assay with RXF 393 renal it was 109%; in the assay on SF-268 CNS it was 109%. The growth was 98.5% in the assay on SF-295 CNS, 103% in the assay with SF-539 CNS, 97.2% in the assay with UACC-257 melanoma and 106% in the assay with M14 melanoma.
In the case of `COc1cc(OC)c(C(=O)/C=C/c2ccc(C#N)cc2)c(OC)c1`, the growth with DU-145 prostate is 18.3%; in the assay on K-562 leukemia, 9.68% (active); in the assay on MALME-3M melanoma, 44.2%; in the assay on MDA-MB-231 breast, 22.2%; in the assay with RXF 393 renal, 15.9%; in the assay on SF-268 CNS, 21%. In addition, the growth was 8.32% (active) in the assay with SF-295 CNS, 2.95% (active) with SF-539 CNS, 30.8% in the assay with UACC-257 melanoma and 1.79% (active) with M14 melanoma.
Take `N#Cc1ncc(-c2ccc(F)c(F)c2F)c(NC2CCCCCC2)n1`: the growth in the assay with DU-145 prostate was 95.8%; in the assay with K-562 leukemia, 76.8%; in the assay with MALME-3M melanoma, 131%; in the assay with MDA-MB-231 breast, 67%; in the assay with RXF 393 renal, 77.5%; in the assay with SF-268 CNS it was 66.6%. For the same molecule, the growth in the assay with SF-295 CNS was 97.8%; in the assay with SF-539 CNS, 93.7%; with UACC-257 melanoma it was 81.5%; in the assay with M14 melanoma, 97.8%.
Turning to `COc1cc(NCCN=C(N)NC(N)=NC(C)C)c2ncccc2c1`, the growth in the assay with DU-145 prostate is 103%; with K-562 leukemia, 55.5%; with MALME-3M melanoma it was -11% (active); in the assay with MDA-MB-231 breast, 69.3%; with RXF 393 renal it was 101%; in the assay with SF-268 CNS it was 45.1%. The growth in the assay with SF-295 CNS is 108%; in the assay on SF-539 CNS, 6.08% (active); with UACC-257 melanoma, 72.1%; with M14 melanoma, 88.6%.
With `N=C(N)c1ccc(-c2ccc(-c3ccc(Cl)cc3)o2)nc1`, the growth is -98.4% (active) with DU-145 prostate; 112% in the assay on K-562 leukemia; -66.4% (active) in the assay on MALME-3M melanoma; -90% (active) in the assay on MDA-MB-231 breast; -98.1% (active) in the assay on RXF 393 renal; -95.6% (active) in the assay on SF-268 CNS. The growth is -85.4% (active) with SF-295 CNS, -92.4% (active) in the assay with SF-539 CNS, -89% (active) with UACC-257 melanoma and -88.3% (active) with M14 melanoma.
For the molecule `COc1ccc(C(=O)c2cc(OC)c(OC)c(OC)c2)cc1/C=C/C(=O)c1ccc(OC)c(OC)c1`, the growth is -4.98% (active) in the assay with DU-145 prostate; 12.3% in the assay on K-562 leukemia; 56.6% in the assay on MALME-3M melanoma; 26.1% with MDA-MB-231 breast; 29.3% with RXF 393 renal; 17% with SF-268 CNS. For the same molecule, the growth with SF-295 CNS is -46.2% (active); with SF-539 CNS, -23.5% (active); in the assay on UACC-257 melanoma, 49.1%; with M14 melanoma, 36.2%.
